# Screens: PubChem, National Center for Advancing Translational Sciences (NCATS)
# This is a sample that favours compounds with a hit; in the whole collection about 19% have one here.
# TDP1 cell CPT: growth inhibition of DT40 Tdp1-/-;hTDP1 cells with camptothecin (screen for TDP1 inhibitors); chicken DT40 Tdp1-/-;hTDP1 cells + 20 nM CPT, ATP luminescence, 48 h; Potency, µM (titrated, usually from 46.2 µM), inactives show at the highest dose activity change, negative = growth inhibition, usual class: inhibitors; 420,000 compounds, 12% hits; AID 686979; further: potency means the concentration at half of the fitted maximal effect; nearly all actives have a fitted effect of over 55% in size
#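 Chicken DT40 Tdp1-/- cells complemented with human TDP1, 400 cells/well, exposed to compounds plus 20 nM camptothecin for at least 48 h at 37 C; viability read as ATP content by CellTiter-Glo luminescence.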
# ELG1 DNA repair: blocks ELG1-dependent DNA repair in HEK293T cells; Potency, µM (doses to about 46.1 µM), for the others: at the top dose activity change, negative = inhibition, usual class: inhibitors; AID 504467; 330,000 compounds, 2.3% hits; HEK293T ELG1-luciferase reporter, luminescence, 16 h; DNA damage induced by 5-fluorouridine; further: potency means the concentration at half of the fitted maximal effect; nearly all actives have a fitted effect of over 55% in size
#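 DMSO vehicle served as the neutral condition. Each well held 2,000 cells given 5-fluorouridine plus compound; after 16 hr at 37 °C/5% CO2, ONE-Glo was added and luciferase measured 30 min later.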
# IL-1B inflam inh: inhibitors of inflammasome signaling (IL-1 beta secretion); AID 743279; activity change, % at 57.5 µM; THP-1 LPS/ATP IL-1B secretion, AlphaLISA, 16 h; active compounds read low; 360,000 compounds, 4.7% hits; in the data active means activity change below about -50%; inconclusive means mostly about -30% to -49%
#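 Secreted IL-1B measured by AlphaLISA bead assay after 16 h compound exposure of THP-1 cells; compounds (final up to 57.5 uM) added 1 h before LPS (250 ng/mL) and ATP (1.25 mM) stimulation; lower signal means less secretion.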
# TDP1 inh: blocks human tyrosyl-DNA phosphodiesterase 1. Q9NUW8. recombinant TDP1, AlphaScreen DNA substrate cleavage. Potency, µM (titrated, usually from 130 µM), for the others: at the top dose activity change, negative = inhibition, hits mostly inhibitors. 350,000 compounds, 0.28% hits. AID 485290; further: potency means the concentration at half of the fitted maximal effect; nearly all actives have a fitted effect of over 40% in size
# Target sequence (Q9NUW8 whole entry, looked up): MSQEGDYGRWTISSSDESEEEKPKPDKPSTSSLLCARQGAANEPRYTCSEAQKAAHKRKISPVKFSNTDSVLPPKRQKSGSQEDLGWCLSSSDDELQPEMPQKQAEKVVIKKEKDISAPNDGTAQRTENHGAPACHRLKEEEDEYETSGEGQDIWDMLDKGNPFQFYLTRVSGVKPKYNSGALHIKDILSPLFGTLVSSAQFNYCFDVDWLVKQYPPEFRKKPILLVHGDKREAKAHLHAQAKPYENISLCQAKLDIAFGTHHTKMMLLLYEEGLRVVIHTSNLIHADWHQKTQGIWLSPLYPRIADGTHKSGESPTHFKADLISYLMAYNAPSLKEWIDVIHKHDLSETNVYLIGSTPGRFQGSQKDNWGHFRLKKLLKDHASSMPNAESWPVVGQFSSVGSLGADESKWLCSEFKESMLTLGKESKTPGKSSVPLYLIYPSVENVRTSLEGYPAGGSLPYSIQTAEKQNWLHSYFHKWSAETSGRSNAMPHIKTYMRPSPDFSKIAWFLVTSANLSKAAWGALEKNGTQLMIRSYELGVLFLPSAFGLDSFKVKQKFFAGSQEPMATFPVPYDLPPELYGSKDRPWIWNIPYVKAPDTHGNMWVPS
#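 Recombinant E. coli-expressed Tdp1 (1 nM) preincubated with compound 15 min at RT, then 5'-biotin/3'-phosphotyrosine-FITC DNA substrate (15 nM) added for 5 min. AlphaScreen beads (10 ug/ml) added, 10 min RT; tyrosine-FITC cleavage read as signal loss.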
# TDP1 cell noCPT: qHTS for Inhibitors of human tyrosyl-DNA phosphodiesterase 1 (TDP1): qHTS in cells in absence of CPT; DT40 Tdp1-/- hTDP1 cells, no CPT, ATP luminescence, 48 h; Potency, µM (titrated, usually from 46.2 µM), for inactives: top-dose activity change, negative = growth inhibition, usual class: inhibitors; 420,000 compounds, 15% hits; AID 686978, 2013; further: potency means the concentration at half of the fitted maximal effect; nearly all actives have a fitted effect of over 55% in size
#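 Luminescent ATP content (CellTiter-Glo) served as the growth readout. Knockout chicken DT40 cells expressing human TDP1 were exposed to compounds without camptothecin for a minimum 48 hr at 37 °C.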
# Giardia killer: kills Giardia lamblia | 340,000 compounds, 0.15% hits | Giardia lamblia trophozoite viability | activity change, % at 7.66 µM, hits read low; in the data active means activity change below about -80%; inconclusive means between about -30% and that limit;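 further: parasites exposed to compound for two days anaerobically before the ATP read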
#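 Media and compound were dispensed first, then trophozoites at 100 cells/well; plates sat 48 hrs at 37 deg C without oxygen before ATP luminescence reagent was added and read after 15-30 min at room temperature.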
# Starred values were filed as active, the others as inactive; ? = inconclusive; nt = no result given; [ ] = dose if it differs, or a comment. Unless noted, the call rests on the fitted dose curve; in most records, active means well fitted curve in the direction sought with a large enough effect; inconclusive means small, poorly fitted or top-dose-only effect, or another doubt; inactive means no such curve, though single readings can be large; an effect the other way counts as inactive or inconclusive. On the % scale 0 is the no-effect control and ±100 the full control effect.
SMILES,TDP1 cell CPT,ELG1 DNA repair,IL-1B inflam inh,TDP1 inh,TDP1 cell noCPT,Giardia killer
CC(=O)c1ccc(N(C(=O)c2csnn2)C(C(=O)NC(C)(C)C)c2cccs2)cc1 (stereo not drawn),-9%,11%,-1,0%,?,?
CC(=O)c1ccc(N2CCN(S(=O)(=O)c3ccc(-c4cnc(C5CC5)o4)cc3)CC2)cc1,3.3µM*,?,30,0%,?,-4
CCCCN(C)C(=O)C1CCN(Cc2cccc(OCc3ccccc3)c2)CC1,?,-24%,?,4%,?,?
CCN=C(NS(=O)(=O)c1ccc(Br)cc1)c1ccc(Cl)cc1,-23%,-16%,5,2%,5%,13
O=C(CCN1CCN(CCO)CC1)Nc1ccc(OCc2ccccc2)cc1,-20%,nt,-7,2%,-16%,-8
O=C(Nc1ccc(Br)cc1)Nc1nc2c(s1)CCCCCC2,15µM*,nt,nt,3%,18µM*,nt
COc1cc(/C=C/C(=O)Nc2ccc(C)cc2)cc(OC)c1OC,?,?,15,2%,16µM*,-18
Cc1c(C(=O)Nc2ccc(-n3c(C)nc4ccccc4c3=O)cc2)cccc1[N+](=O)[O-],13µM*,nt,nt,0%,7.3µM*,nt
O=c1c2[nH]c3ccccc3c2ncn1CCC1=CCCCC1,-3%,?,49,-1%,-8%,14
COc1ccc(N2CCN(C(=O)COc3ccccc3C#N)CC2)cc1,-2%,nt,nt,5%,-3%,nt
Fc1cccc(CN(C2=NCCN2)c2c(Cl)cccc2Cl)c1,?,?,-16,nt,21µM*,-8
COc1ccc2cc(CN(CC3CCCO3)C(=O)Nc3ccccc3)c(=O)[nH]c2c1 (stereo not drawn),?,18µM*,?,-3%,-13%,-13
Cc1ccccc1NC(=O)C1CCCN(S(=O)(=O)c2ccc3c(c2)C(C)(C)C(=O)N3C)C1 (stereo not drawn),8%,19%,-1,nt,?,5
COc1ccc(N2CCN(C(=O)CNC(=O)Cc3ccc(Cl)cc3)CC2)cc1,5.2µM*,-18%,0,5%,5.8µM*,3
COc1ccc(CCNC(=O)C(=O)NCC(c2ccco2)S(=O)(=O)c2ccc(F)cc2)cc1 (stereo not drawn),?,nt,nt,0%,?,nt
Cc1cc(OC(C)C(=O)N(Cc2ccco2)C2CCS(=O)(=O)C2)cc(C)c1Cl (stereo not drawn),?,-6%,-28,nt,21µM*,-15
CC(NCc1ccc(-c2ccccc2)cc1)C(O)c1ccccc1 (stereo not drawn),?,-29%,-96*,-5%,18µM*,1
Cc1cccc2nc(CNC(=O)CN3Cc4ccccc4OC(c4ccccc4F)C3)cn12 (stereo not drawn),7%[9.04 µM],nt,nt,nt,-26%,nt
O=C(NNC(=S)NC(=O)c1ccccc1)c1ccc([N+](=O)[O-])cc1,13µM*,43%,47,nt,12µM*,?
COc1ccccc1NS(=O)(=O)c1cccc(C(=O)N2CCCCCCC2)c1,?,-2%,20,0%,?,-7
COc1cc(CCC(=O)N2CCN(c3cccc(C)c3C)CC2)cc(OC)c1OC,12µM*,18µM*,5,nt,10µM*,12
COc1ccc(OC)c(S(=O)(=O)Nc2ccc(-c3ccc4nncn4n3)cc2)c1,2.1µM*,-15%,-1,-9%,2.1µM*,0
Cc1cccc(C(=O)Nc2ccccc2OCc2cc(=O)n3c(C)csc3n2)c1,0%,nt,nt,6%,-3%,nt
COc1ccc(N(C(=O)Cc2cccs2)C(C(=O)NC2CCCCC2)c2cccn2C)cc1OC (stereo not drawn),-1%,-4%,-6,13%[56.1 µM],-18%,-11
Cc1ccc(-c2noc(-c3ccccc3C(=O)N3CCCC3)n2)cc1,16µM*,?,-6,1%,23µM*,3
SMILES,TDP1 cell CPT,ELG1 DNA repair,IL-1B inflam inh,TDP1 inh,TDP1 cell noCPT,Giardia killer
COc1cc(CNCCc2ccc(S(N)(=O)=O)cc2)ccc1OCc1ccc(Cl)cc1,23µM*,-13%,-78*,1%,?,-6
CCOc1ccc(CCNC(=O)c2ccc3ccccc3n2)cc1OCC,18µM*,10%,11,0%,8.2µM*,5
N#CC1=C2SCC(O)(c3ccccc3)N2C(=O)CC1c1ccccc1 (stereo not drawn),1.3µM*,-6%,-11,5%,1.6µM*,2
COc1ccc(S(=O)(=O)N2CCCCCC2)cc1C(=O)N(C)Cc1ccco1,26µM*,10%,-1,nt,18µM*,17
COc1ccc2oc(C(=O)Nc3ccc(S(=O)(=O)N(C)C4CCN(C)CC4)cc3)c(C)c2c1,?,11%,?,3%,18µM*,-1
Cc1ccc(CN(C)c2ccc(S(=O)(=O)N3CCCC3)cn2)cc1,?,?,-21,-3%,?,6
CCc1ccc(NC(=O)C2CCC(CNS(=O)(=O)c3ccc4c(c3)CC(C)N4C(C)=O)CC2)cc1 (stereo not drawn),21µM*,nt,nt,-8%,7.3µM*,-7
COc1cc(C(=O)NCCC(=O)N2CCC3(CC2)NCCc2[nH]cnc23)cc(OC)c1OC,16%,17%,-5,4%,-12%,22
COc1ccc(CN2C[C@@H](CO)O[C@@H](n3cnc4c(N5CCCC5)ncnc43)C2)cc1,?,nt,6,nt,?,nt
COc1ccc(CNS(=O)(=O)c2cnc(N)nc2)c(OC)c1,?,nt,nt,8%,?,nt
C[C@H](CO)N1C[C@H](C)[C@@H](CN(C)S(=O)(=O)c2ccccc2)Oc2ccc(NC(=O)CCC(F)(F)F)cc2C1=O,21µM*,0%,-16,0%,-30%,-29
O=C(COC(=O)c1ccc(O)cc1)Nc1ccc(S(=O)(=O)N2CCOCC2)cc1,-7%,-11%,14,0%,-11%,-4
Cc1nc(N2CCc3ccccc3C2)[nH]c(=O)c1CCC(C)C,?,18%,-18,3%,?,-10
Cc1cc(NS(=O)(=O)c2ccc3c(c2)CCC(=O)N3)ccc1F,nt,nt,nt,1%,nt,nt
CC1Cc2nc(SCC(=O)NC3CCCCC3)n(C)c(=O)c2S1 (stereo not drawn),-30%,4%,25,-3%,-22%,19
O=S(=O)(c1ccc2nc(-c3ccccc3)[nH]c2c1)N1CCN(c2cccc(Cl)c2)CC1,2%,?,24,3%,?,-2
